Structures are written as SMILES. Screen size: about 400,000 compounds; about 2,100 (0.53%) were called active. Roughly 14% stayed inconclusive and do not appear here. No rule for the calls is given here. What follows is part of a selection rich in actives, with near analogues and random picks from the rest.

Sequence of Ataxin-2 (Homo sapiens) (Q99700 whole entry): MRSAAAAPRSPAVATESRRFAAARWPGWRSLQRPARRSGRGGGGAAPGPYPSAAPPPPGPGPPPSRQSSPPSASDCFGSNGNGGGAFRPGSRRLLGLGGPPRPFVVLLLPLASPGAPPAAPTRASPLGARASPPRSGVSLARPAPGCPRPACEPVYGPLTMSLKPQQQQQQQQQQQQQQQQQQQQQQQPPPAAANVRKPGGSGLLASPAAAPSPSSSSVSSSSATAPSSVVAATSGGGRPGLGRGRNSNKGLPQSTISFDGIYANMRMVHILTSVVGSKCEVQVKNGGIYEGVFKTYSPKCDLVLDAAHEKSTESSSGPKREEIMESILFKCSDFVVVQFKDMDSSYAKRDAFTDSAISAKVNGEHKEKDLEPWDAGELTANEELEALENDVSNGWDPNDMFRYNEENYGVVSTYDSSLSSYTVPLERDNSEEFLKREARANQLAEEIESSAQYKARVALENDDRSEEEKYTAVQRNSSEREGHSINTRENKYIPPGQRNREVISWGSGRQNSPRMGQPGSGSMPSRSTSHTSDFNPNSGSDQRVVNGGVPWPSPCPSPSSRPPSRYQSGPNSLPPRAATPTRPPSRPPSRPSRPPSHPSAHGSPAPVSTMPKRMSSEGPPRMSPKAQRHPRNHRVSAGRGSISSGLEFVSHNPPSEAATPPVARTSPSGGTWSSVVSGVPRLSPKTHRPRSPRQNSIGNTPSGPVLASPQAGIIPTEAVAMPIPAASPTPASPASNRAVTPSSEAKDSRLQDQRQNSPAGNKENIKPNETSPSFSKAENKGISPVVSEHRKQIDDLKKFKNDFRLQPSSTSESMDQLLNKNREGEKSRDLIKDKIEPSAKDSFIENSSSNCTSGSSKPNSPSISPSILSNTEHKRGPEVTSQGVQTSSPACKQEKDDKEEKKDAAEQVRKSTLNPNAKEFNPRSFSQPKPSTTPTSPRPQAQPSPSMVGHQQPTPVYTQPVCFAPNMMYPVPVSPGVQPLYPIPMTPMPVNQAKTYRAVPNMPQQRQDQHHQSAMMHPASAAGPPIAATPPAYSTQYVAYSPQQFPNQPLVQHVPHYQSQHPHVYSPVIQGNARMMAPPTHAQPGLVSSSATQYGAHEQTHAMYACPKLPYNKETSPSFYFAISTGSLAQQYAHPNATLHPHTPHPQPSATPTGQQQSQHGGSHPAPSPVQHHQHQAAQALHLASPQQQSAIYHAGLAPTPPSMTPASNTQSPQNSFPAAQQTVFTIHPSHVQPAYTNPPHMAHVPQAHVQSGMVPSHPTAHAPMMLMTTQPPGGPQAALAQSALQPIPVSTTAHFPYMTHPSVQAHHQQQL

This assay addresses Ataxin-2 (Homo sapiens) (UniProt Q99700). As to the kind of experiment: qHTS for Inhibitors of ATXN expression. In kind it is functional. Background: In qHTS, concentration-response curves come from the screen itself.
Turning to `CSC1=NN(c2ccccc2)CN(c2ccccc2)N1C`, the Potency result is “inactive”.
Under `CC1=C(C(=O)OC(C)C)C(c2ccc(Cl)cc2)n2c(s/c(=C\c3ccc(OCC(=O)O)cc3)c2=O)=N1` (centres undefined) stands “inactive”; under `COCCN=C(NS(=O)(=O)c1cccs1)c1ccccc1Cl`, “inactive”; under `COc1ccc(Nc2nc3c(C)cccc3cc2C#N)cc1`, “inactive”.
As for `NC(Cc1ccc(C(F)(F)F)cc1)c1csc(NC(=O)Nc2ccccc2Oc2ccccc2)n1` (centres undefined), the Potency is 39.8 µM (active).
`Nc1cccc2c1C(=O)N(CCOc1ccccc1F)C2=O`: the Potency result was “inactive”.
Under `O=C(CCS(=O)(=O)c1ccccc1)N(CCCN1CCOCC1)c1nc2ccccc2s1` stands 39.8 µM (active); under `CSc1nc(-c2ccc(N(C)C)cc2)c(C#N)c(=O)n1C`, “inactive”.
In the case of `COc1ccccc1/C=C/c1nc(C#N)c(N(C)C)o1` it was “inactive”; in that of `CCc1nc2ccccc2c(C(=O)OCC(=O)C(C)(C)C)c1C`, “inactive”; in that of `Oc1ccc(C[C@H]2CNCCN2CCc2cc(C(F)(F)F)cc(C(F)(F)F)c2)cc1`, 31.6 µM (active).
In the case of `Cc1ccc(-c2nc(CS(=O)(=O)CC(=O)NCc3ccc4c(c3)OCO4)c(C)o2)cc1` it was “inactive”; in that of `COC(c1ccccc1)(c1ccccc1)C(Oc1nc(C)cc(C)n1)C(=O)O` (centres undefined), “inactive”.
With `CC1Cc2ccccc2N1CC(=O)NC(=O)NC1CCCC1` (centres undefined), the Potency entry is “inactive”.
Under `CN1CCN(S(=O)(=O)c2ccc(Sc3nnnn3-c3ccccc3)c([N+](=O)[O-])c2)CC1` stands 39.8 µM (active).
In the case of `N#Cc1ccc(CN2CCN(C(=O)c3cc(Cl)c4c(c3)OCCO4)CC2)cc1` it was “inactive”; in that of `Nc1ccc(-c2cc3ccccc3oc2=O)cc1`, “inactive”.
As for `O=C(CCCn1c2ccccc2c(=O)c2ccccc21)Nc1cccc(Cl)c1`, the Potency result is “inactive”.
Under `COc1cccc(NC(=O)c2sc3nc(C)c(C(=O)Nc4ccc(C)cc4C)c(-c4ccc(Br)cc4)c3c2N)c1` stands “inactive”; under `COc1ccc(-n2c(=O)/c(=C\c3cccs3)s/c2=C(/C#N)C(=O)NCCN2CCOCC2)cc1`, “inactive”.
Under `O=S(=O)(c1cc(Cl)ccc1Cl)N1CCN(c2ccccn2)CC1` stands “inactive”; under `Cc1ccc2nc3c(cc(C(=O)NC4CCCCC4)c(=N)n3C3CCCCC3)c(=O)n2c1`, “inactive”; under `Cn1c(C(=O)O)cc2c(=O)n3ccccc3nc21`, “inactive”.
In the case of `O=C(NCC(O)c1ccc([N+](=O)[O-])cc1)C1CCCCC1` (centres undefined) it was “inactive”; in that of `CC(OC(=O)c1ccc(-n2cnnn2)cc1)C(=O)Nc1ccccc1[N+](=O)[O-]` (centres undefined), “inactive”; in that of `O=C(c1ccccc1NS(=O)(=O)c1ccc([N+](=O)[O-])cc1[N+](=O)[O-])N1O[C@@H]2C=C[C@H]1C2`, 22.4 µM (active).
Take `CN(Cc1ccc(Cl)cc1)C(=O)CCl`: the Potency was 35.5 µM (active).
Under `O=c1c2cc([N+](=O)[O-])cc([N+](=O)[O-])c2[nH]n1-c1ccccc1` stands 22.4 µM (active); under `COC(c1ccccc1)c1nnc(CCC(=O)NCCc2ccc(Cl)cc2)o1` (centres undefined), “inactive”.
Under `CC1CCN(c2ccc3c(c2)S(=O)(=O)c2cccc(C(=O)O)c2C3=O)CC1` stands “inactive”.
Regarding `C=CCn1c(SCC(=O)NC2CCCCC2)nc2ccccc2c1=O`, the Potency result is “inactive”.
For the compound `N#C/C(=C\c1ccc(-c2ccccc2C(=O)O)o1)c1nc2ccccc2[nH]1`, the Potency result is “inactive”.
Under `COc1ccc(CCNC(=O)CSc2cn(CCNC(=O)c3cccc(C(F)(F)F)c3)c3ccccc23)cc1OC` stands 22.4 µM (active); under `O=C(OCc1ccccc1)c1ccc(NCc2cc(O)ccc2O)cc1`, 8.91 µM (active).
Consider `C=CCn1c(=N)c(C(=O)NCCCOC)cc2c(=O)n3ccccc3nc21`, for which the Potency entry is “inactive”.
As to `CC(=O)Nc1cccc(-c2ccnc3c2CC(C(=O)Nc2ccc(F)c(Cl)c2)O3)c1` (centres undefined), the Potency was 22.4 µM (active).
For `CCOc1ccc(C(=O)c2oc3ccccc3c2NC(=O)c2cc(-c3ccccc3)on2)cc1`, the Potency entry is “inactive”.
In the case of `Fc1ccc(NC(S)=Nc2nccs2)cc1`, the Potency result was “inactive”.
On to `Cc1nn(CCN)c(C)c1Cl`, for which the Potency entry was “inactive”.
Turning to `CC(C)C(C)(C#N)NC(=O)CSc1nnc(C(F)(F)F)n1C` (centres undefined), the Potency entry is “inactive”.
For the compound `COc1ccc(-c2nc3ccc(C)cn3c2Cc2ccc(C)cc2)cc1OC`, the Potency was 20 µM (active).
In the case of `O=C(CN1C(=O)c2ccccc2C1=O)NCc1ccc(N2CCOCC2)cc1`, the Potency entry was “inactive”.
Take `COc1ccc(-n2nc3c(N4CCCC(C(=O)NCc5cccc(F)c5)C4)nnc(C)c3c2C)cc1` (centres undefined): the Potency is 20 µM (active).
`CCc1nnc(NC(=O)CSc2nc(C)c3c(c2C#N)CCCC3)s1`: the Potency result is “inactive”.
For the compound `Cc1nc2ccc(NC(S)=NC3CCCCC3)cc2nc1C`, the Potency entry is “inactive”.
In the case of `Clc1cccc2sc(N3CCN(c4ccccc4)CC3)nc12` it was “inactive”.
Under `Cc1occc1-c1nnc(SCC(=O)NC2CCCCC2)o1` stands “inactive”.
Under `Cc1cccn2c(=O)c3cc(C(=O)O)n(C)c3nc12` stands “inactive”.
For the compound `O=C(Cn1ncc(Cl)c(Cl)c1=O)N1CCN(Cc2ccccc2)CC1`, the Potency was 39.8 µM (active).
In the case of `O=C(Cn1nnc2ccccc2c1=O)Nc1ccc(S(=O)(=O)N2CCOCC2)cc1` it was “inactive”.
Take `Cc1ccc(C2C=C(c3ccccc3)Nc3nc(N4C(=O)CCC4=O)nn32)cc1` (centres undefined): the Potency result was “inactive”.
Consider `COCCCn1c(N)c(-c2nc3ccccc3n2C)c2nc3ccccc3nc21`, for which the Potency result is “inactive”.
In the case of `O=C(Nc1cc[n+](-c2nc3ccccc3nc2[N-]S(=O)(=O)c2ccccc2)cc1)c1cccs1` it was “inactive”.
Take `Cc1ccc2[nH]c(-c3ccc(SCC(=O)Nc4nnc(C)s4)nc3)nc2c1`: the Potency is 23.8 µM (active).
In the case of `O=C(NCCO)c1ccc2nc(Cc3cccc(Cl)c3)oc2c1` it was “inactive”; in that of `Cc1ccc(S(=O)(=O)c2nnn3c2nc(NC2CCN(Cc4ccccc4)CC2)c2ccccc23)cc1C`, 39.8 µM (active).
Consider `CCOC(=O)NC(=O)/C(=C/Nc1ccc(Cl)c(Cl)c1Cl)C(C)=O`, for which the Potency result is “inactive”.
Turning to `COc1cc(/C=C(\C#N)c2nc3ccccc3[nH]2)ccc1OCc1ccc(F)cc1`, the Potency entry was “inactive”.
In the case of `CCCCNc1c(-c2ccc(OC)c(SC3CCCCC3)c2)nc2cnccn12` it was “inactive”.
For the compound `COc1ccc(C(=O)OCCOc2ccccc2C(C)=O)c(O)c1`, the Potency entry was “inactive”.
`CN1CCN(CC/C=C2/c3ccccc3Sc3ccc(S(=O)(=O)N(C)C)cc32)CC1`: the Potency was 35.5 µM (active).
On to `CCN1CCN(C(CC(C)C)c2nnnn2CS(=O)(=O)c2ccc(C)cc2)CC1` (centres undefined), for which the Potency entry is “inactive”.
Under `COc1cccc(N(CC(=O)N2CCCCCC2)S(C)(=O)=O)c1` stands “inactive”.
In the case of `CCOC(=O)CN1C(=O)CC(c2ccc([N+](=O)[O-])cc2)C1=O` (centres undefined), the Potency result was “inactive”.
In the case of `O=C(O)c1ccc(CN2C(=O)c3cccc4c([N+](=O)[O-])ccc(c34)C2=O)cc1`, the Potency entry is “inactive”.
In the case of `Cc1cccc(NC(=S)N(CCCN2CCCC2)Cc2cccn2Cc2ccc(Cl)cc2)c1` it was 25.1 µM (active).
Consider `Cc1c(C)c2cc(Cl)c(O)c(CN3CCCC(C)C3)c2oc1=O` (centres undefined), for which the Potency entry is “inactive”.
On to `O=c1c(Cl)c(Cl)cnn1Cc1nnc(-c2ccccc2Br)o1`, for which the Potency is 39.8 µM (active).
In the case of `COC(=O)Cc1cnc(NC(=O)CSc2nc(O)cc(C(C)C)n2)s1` it was “inactive”; in that of `CCc1nnc(NC(=O)CSc2n[nH]c3c4ccccc4nc-3n2)s1`, “inactive”.
In the case of `CCc1cc2c(C)cc(=O)oc2cc1OC(=O)C1CCCN1C(=O)OC(C)(C)C` (centres undefined) it was “inactive”; in that of `COc1cc2cc(C(N)=O)c(N)nc2cc1OC`, “inactive”; in that of `N#Cc1c(-c2ccccc2)cc(C2CC2)nc1SCC(=O)c1cccs1`, “inactive”.
Under `Cc1ccc(S(=O)(=O)N2CCCC(CCC(=O)NCc3ccccc3F)C2)s1` (centres undefined) stands “inactive”.
As to `CCCCc1c(Cc2ccccc2)ncn1CCc1ccccc1OC`, the Potency was 15.8 µM (active).
As to `N=c1c(S(=O)(=O)c2ccc(Br)cc2)cc2c(=O)n3ccccc3nc2n1Cc1ccco1`, the Potency result is “inactive”.
Consider `CCN1CCN(c2nc(NCCO)c3ccccc3n2)CC1`, for which the Potency result was “inactive”.
Under `Cn1nc(C(=O)Nc2ccc(Br)cc2)cc1C(=O)Nc1ccc(Br)cc1` stands “inactive”; under `Cc1ccc(NC(=O)c2sc3nc(C)cc(C)c3c2N)cc1`, “inactive”; under `CCOC(=O)c1cc([N+](=O)[O-])cc([N+](=O)[O-])c1Sc1[nH]cnc2ncnc1-2`, 29.9 µM (active).
Turning to `CC(c1ccccc1)N(C)C(=O)CN1CCN(S(=O)(=O)c2ccc3c(c2)OCCCO3)CC1` (centres undefined), the Potency entry is “inactive”.
Under `CC1(C)CC(=O)C2=C(C1)N1C(=C(C#N)C2c2ccc(Cl)cc2)N=C(N)c2ccccc21` (centres undefined) stands 22.4 µM (active); under `CCCN(CC(=O)Nc1ccc(F)c(F)c1F)C(=O)CN1C(=O)NC2(CCCCC2)C1=O`, “inactive”; under `COc1cc(/C=N\NS(=O)(=O)c2ccccc2)cc(OC)c1OC`, “inactive”.
On to `CCOC(=O)/C(=C\c1ccc(Cl)cc1)c1nc(O)c2c(C)c(C)sc2n1`, for which the Potency is 39.8 µM (active).
Turning to `COc1ccccc1NC(=O)C(C)Sc1nccn1C` (centres undefined), the Potency result was “inactive”.
In the case of `Cc1ccc(S(=O)(=O)N2CCN(C(=O)c3cc(C4CC4)nc4c3cnn4C(C)C)CC2)cc1` it was “inactive”; in that of `c1ccc(CNc2nc(NCCOc3ccccc3)c3sccc3n2)cc1`, 22.4 µM (active); in that of `COc1ccc(CCNC2=CC(=O)N(c3ccc(F)cc3)C2=O)cc1`, “inactive”.
In the case of `CCOC(=O)c1ccc(-c2ccc(/C=N/NC(=O)c3cncc(Br)c3)o2)cc1` it was “inactive”; in that of `COc1ccc(CC(N)c2csc(NC(=O)Nc3ccccc3-c3ccccc3)n2)cc1` (centres undefined), 39.8 µM (active).
For the compound `CC(C)(C)c1nc(SCC(=O)NCc2cccs2)c2ccccc2n1`, the Potency result was “inactive”.
Regarding `Cc1ccc2nc3c(cc2c1)c(NC(=O)C(C)(C)C)nn3CC(C)C`, the Potency entry is “inactive”.
In the case of `O=C(c1cnn(-c2ccccc2)c1)c1ccccc1O` it was “inactive”; in that of `CCOC(=O)C1(Cc2ccccc2C(F)(F)F)CCN(CC(O)CO)CC1` (centres undefined), “inactive”.
In the case of `CC1C/C(=C\c2cccnc2)C(=O)/C(=C/c2cccnc2)C1` (centres undefined) it was 11.2 µM (active); in that of `COc1cccc(N=Nc2ccc3cccnc3c2O)c1`, 11.2 µM (active); in that of `Cc1nc2ccc(Cl)cn2c1[N+](=O)[O-]`, “inactive”.
Consider `CCOc1ccccc1CNC(=O)C1CCN(c2nnc(C)c3c(C)n(-c4ccc(C)cc4)nc23)CC1`, for which the Potency is 35.5 µM (active).

The values are drawn from ChEMBL document CHEMBL1201862, “PubChem BioAssay data set” (2004).
